High-throughput results (PubChem BioAssay)
Shown are actives, neighbours in structure and some others; about 2.8% of the full set was active somewhere.
IP6K1 inhibitor: Primary qHTS assay for small molecule inhibitors of Inositol hexaphosphate kinase 1 (IP6K1) | IP6K1 kinase, ADP-Glo luminescence, 2 h; hits give low values | 140,000 compounds, 0.81% hits | AID 1645851, 2021 | activity change, % (series mostly up to about 58 µM) | Inositol hexakisphosphate kinase 1 (Homo sapiens), Q92551; in the data active means activity change below about -25%
Target sequence (Q92551 whole entry, looked up): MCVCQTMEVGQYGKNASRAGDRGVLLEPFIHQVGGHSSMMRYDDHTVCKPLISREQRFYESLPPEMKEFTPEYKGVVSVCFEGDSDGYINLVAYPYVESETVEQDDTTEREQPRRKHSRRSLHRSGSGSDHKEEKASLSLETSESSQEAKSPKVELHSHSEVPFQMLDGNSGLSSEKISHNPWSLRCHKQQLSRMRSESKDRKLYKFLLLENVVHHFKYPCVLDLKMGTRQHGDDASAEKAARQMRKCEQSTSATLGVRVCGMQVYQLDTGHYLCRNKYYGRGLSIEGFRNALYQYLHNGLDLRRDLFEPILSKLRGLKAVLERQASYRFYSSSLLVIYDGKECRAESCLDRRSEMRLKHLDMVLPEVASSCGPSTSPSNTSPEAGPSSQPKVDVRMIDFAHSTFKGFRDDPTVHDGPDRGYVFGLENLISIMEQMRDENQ
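ADP-Glo luminescence measures ADP made by human IP6K1 during a 2 h RT reaction with ATP/IP6 (mix at 1.3 mM/130 uM); top library doses 57.5 and 19.1 uM final.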
HEK293 viab: GF-AFC viability counterscreen for inhibitors of alpha-synuclein gene (SNCA) expression; HEK-293-SNCA-luc viability, GF-AFC fluorescence, 24 h; Potency, µM (titrated, usually from 57.1 µM), hits mostly cytotoxic; 150,000 compounds, 0.12% hits; AID 1671193, 2021; further: nearly all actives have a fitted effect of over 30% in size
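Cytotoxicity counterscreen: after 24 h compound treatment of genome-edited SNCA-luciferase HEK-293 cells, live-cell protease substrate GF-AFC read by fluorescence after 30 min; activity scaled between DMSO (0%) and medium-only (-100%), curves Hill-fitted.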
SNCA expr inh: Primary qHTS assay for inhibitors of alpha-synuclein gene (SNCA) expression; HEK-293 SNCA-luciferase knock-in, luminescence, 24 h; Potency, µM (titrated, usually from 57.2 µM), usual class: inhibitors; 140,000 compounds, 0.17% hits; AID 1671194, 2021; further: nearly all actives have a fitted effect of over 45% in size
KDM5B inh: Primary screen for KDM5B Histone Demethylases FDH-coupled qHTS; Potency, µM (doses to about 57.7 µM), hits mostly inhibitors; KDM5B demethylase, FDH-coupled NADH fluorescence (FDH is formaldehyde dehydrogenase); 220,000 compounds, 2.6% hits; AID 1347165, 2019; Lysine-specific demethylase 5B (Homo sapiens), Q9UGL1; further: nearly all actives have a fitted effect of over 70% in size
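Coupled FDH/NAD⁺ fluorescence readout. KDM5BΔAP 200 nM final; compound titration, 10 min RT preincubation; substrate mix 12.5 µM H3K4me3, 25 µM 2-OG, 50 µM Fe(II), 100 µM ascorbate, 0.25 mM NAD⁺, 0.25 U/mL FDH; ΔRFU over 30 min.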
Large screens that a line does not name were inactive. Unless noted, the call rests on the fitted dose curve; in most records, active means well fitted curve in the direction sought with a large enough effect; inconclusive means small, poorly fitted or top-dose-only effect, or another doubt; inactive means no such curve, though single readings can be large; an effect the other way counts as inactive or inconclusive.

COc1cc2ncnc(NCc3cc(F)ccc3F)c2cc1OC	none (no result: IP6K1 inhibitor, HEK293 viab, SNCA expr inh)
O=C(C1CCCC1)N1CCC2(C1)C(=O)N(CCc1ccccc1)c1ccccc12 (centres undefined)	none
Cc1ccc2oc(C(=O)N[C@H]3COC[C@H]3Cc3cc(C)no3)c(C)c2c1	KDM5B inh 16µM
COc1ccc(NC(=O)N2CCc3c(nc4cc(-c5ccccc5)[nH]n4c3=O)C2)c(OC)c1	KDM5B inh inconclusive
COc1ccc(CCNC(=O)c2cc3c(s2)-c2ccccc2OC3)c(OC)c1	none (no result: IP6K1 inhibitor, HEK293 viab, SNCA expr inh)
Cc1nc(-c2ccccc2)n(Cc2nc(-c3ccccc3)oc2C)c(=O)c1CCO	none
COc1ccc(NC(=O)c2cc3c(N4CCSCC4)nc(C)cn3n2)cc1OC	KDM5B inh 28µM
O=C(NCC(F)F)C1CCN(C(=O)c2ccc(-c3cccs3)cc2)CC1	none (no result: HEK293 viab, SNCA expr inh, KDM5B inh)
COc1ccc(-n2cc(CN3CCCC(O)C3)c(-c3cccc(F)c3)n2)cc1 (centres undefined)	HEK293 viab inconclusive, KDM5B inh 22µM
CCn1nccc1C(=O)NCCn1ccn2nc(-c3ccc(C)c(C)c3)cc2c1=O	KDM5B inh 35.5µM
CN(C)c1cccc(C(=O)NC2CCN(c3cnn(C)c(=O)c3)CC2)c1	KDM5B inh 25µM
Cc1oc(C(O)c2ccccc2F)nc1C(=O)Nc1ccccc1C(N)=O (centres undefined)	KDM5B inh 35.5µM
CCOc1nccnc1NC1CCN(C(=O)c2cccn2C)CC1	KDM5B inh 28µM
CCOc1nccnc1NC1CCN(C(=O)c2ccc(C)s2)CC1	KDM5B inh 28µM
CCn1cc(S(=O)(=O)NCC2Cn3cccc3CN2Cc2ccccc2)cn1 (centres undefined)	KDM5B inh 28µM
NC(=O)c1cc(Cl)ccc1OCc1ccc(OC(F)(F)F)cc1	none (no result: IP6K1 inhibitor, HEK293 viab, SNCA expr inh)
CC(CCc1ccccc1)NC(=O)c1ccc(Cn2ccn3nc4c(c3c2=O)CCCC4)cc1 (centres undefined)	KDM5B inh 35µM
Cc1oc(-c2ccccc2Cl)nc1CS(=O)CC(=O)N1CCN(c2cccc(C(F)(F)F)c2)CC1 (centres undefined)	HEK293 viab inconclusive, SNCA expr inh 13µM
Cc1ccc([S+](=O)([O-])c2nnn3c2nc(NCc2ccncc2)c2ccccc23)cc1C	KDM5B inh 89.1µM
CCCNC(=O)C(C)NC(=O)C1CCN(c2nc3ccccc3o2)CC1 (centres undefined)	none (no result: IP6K1 inhibitor, HEK293 viab, SNCA expr inh)
Cc1ccc(C(=O)N2CCN(c3nccc(Nc4ccccc4F)n3)CC2)cc1	SNCA expr inh inconclusive (no result: KDM5B inh)
Cn1cccc1-c1noc(C2CCN(C(=O)CCc3nc4ccccc4s3)C2)n1 (centres undefined)	none (no result: KDM5B inh)
COc1ccccc1-c1cccc(CN2CCC(NC(=O)c3ccc(F)cc3)CC2)c1	none (no result: KDM5B inh)
COc1ccc(CCNC(=O)c2noc(-c3ccc[nH]c3=O)n2)cc1OC	KDM5B inh 32µM
CC(C)CN(CCCNC(=O)CN1C(=O)COc2ccc(S(=O)(=O)N3CCCCCC3)cc21)CC(C)C	SNCA expr inh 28µM
O=C(NCc1cccs1)c1cc(-c2cccnc2)c2nncn2n1	KDM5B inh 100µM
Cc1cc(C)n2nc(C(=O)NCC3COc4ccccc4C3)cc2n1 (centres undefined)	KDM5B inh 22µM
O=c1[nH]c(C2CCCN(Cc3ccc(-c4cc(F)cc(F)c4)cc3)C2)nc2ccc(F)cc12 (centres undefined)	SNCA expr inh inconclusive, KDM5B inh inconclusive
CCc1cc2c(C)cc(=O)oc2cc1OCC(=O)c1ccccc1	none (no result: IP6K1 inhibitor, HEK293 viab, SNCA expr inh)
O=C(NCCc1ccc(Cl)cc1)c1nc(-c2ccc(Cl)nc2)c2ccccn12	HEK293 viab inconclusive, KDM5B inh 50µM
CN1CCN(C(=O)c2ccc(-c3ccc(N4CCSCC4)nc3)cc2)CC1	KDM5B inh 28µM
C#CCNC(=O)c1nc(-c2ccc(F)cc2)c2ccccn12	none
O=C(Nc1ccc2ncnc(N3CCCCC3)c2c1)c1cncc(Br)c1	KDM5B inh 28.2µM
CCOc1ccc(-c2nonc2NC(=O)c2oc3ccc(F)cc3c2C)cc1OCC	none (no result: IP6K1 inhibitor, HEK293 viab, SNCA expr inh)
COc1ccc(-c2ccnc3nc(C4CCCO4)nn23)c(F)c1 (centres undefined)	KDM5B inh 25.1µM
COc1ccc(CN(C)Cc2cc(=O)n3[nH]c(-c4cccc(C)c4)cc3n2)cc1	none (no result: IP6K1 inhibitor, HEK293 viab, SNCA expr inh)
COCCn1cnc2ccc(-c3cccc(O)c3)nc2c1=O	SNCA expr inh inconclusive
COCCNC(=O)c1ccc(-c2ncc3cnc(-c4cccc(F)c4)cn23)cc1	KDM5B inh 35µM
